# Data from PubChem BioAssay AID1159580 (chemical genetic matrix, 2015).
# Several values for one entry are separate records, joined by “and”; a condition that tells them apart may be missing. Equal entries are not always repeated. About 2,000 (36%) of roughly 5,500 compounds were called active. About 18% were inconclusive and are not listed. No stated cut-off is given here; in the data, active means normalized growth mostly below about 0.91 (no sharp cut-off); inconclusive means no clear call, values can overlap the other calls; inactive means mostly above about 0.92. The list shows a part of the results.
# Assay: chemical genetic growth profiling, strain panel (AID 1159580);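 further: tested at 20 µM; growth read once vehicle control cultures reached saturation at 30 °C; 1 = growth at the plate median or of vehicle wells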
# Settings: S. cerevisiae deletion strains, growth OD
smiles,measurement,setting,value
Nc1ncnc2nc[nH]c12,normalized growth,"locus YAL013W, strain DEP1, stronger effect = lower value",0.94 (inactive)
same,normalized growth,"locus YAL021C, strain ccr4, stronger effect = lower value",0.99 (inactive)
same,normalized growth,"locus YAL026C, strain drs2, stronger effect = lower value",0.99 (inactive)
same,normalized growth,"locus YAL030W, strain snc1, stronger effect = lower value",0.981 (inactive)
same,normalized growth,"locus YBL061C, strain skt5, stronger effect = lower value",0.98 (inactive)
same,normalized growth,"locus YBR009C, strain hhf1, stronger effect = lower value",0.992 (inactive)
same,normalized growth,"locus YBR021W, strain FUR4, stronger effect = lower value",0.201 (active)
same,normalized growth,"locus YBR023C, strain chs3, stronger effect = lower value",0.986 (inactive)
same,normalized growth,"locus YBR171W, strain sec66, stronger effect = lower value",0.976 (inactive)
same,normalized growth,"locus YBR229C, strain ROT2, stronger effect = lower value",1.02 (inactive)
same,normalized growth,"locus YBR231C, strain swc5, stronger effect = lower value",0.982 (inactive)
same,normalized growth,"locus YBR279W, strain paf1, stronger effect = lower value",0.993 (inactive)
same,normalized growth,"locus YCL011C, strain gbp2, stronger effect = lower value",0.978 (inactive)
same,normalized growth,"locus YCL016C, strain dcc1, stronger effect = lower value",0.973 (inactive)
same,normalized growth,"locus YCL029C, strain bik1, stronger effect = lower value",0.923 (inactive)
same,normalized growth,"locus YCL061C, strain MRC1, stronger effect = lower value",0.981 (inactive)
same,normalized growth,"locus YCL069W, strain vba3, stronger effect = lower value",0.99 (inactive)
same,normalized growth,"locus YCR088W, strain abp1, stronger effect = lower value",0.985 (inactive)
same,normalized growth,"locus YDL005C, strain med2, stronger effect = lower value",0.985 (inactive)
same,normalized growth,"locus YDL035C, strain GPR1, stronger effect = lower value",0.894 (inactive)
same,normalized growth,"locus YDL040C, strain nat1, stronger effect = lower value",0.983 (inactive)
same,normalized growth,"locus YDL074C, strain BRE1, stronger effect = lower value",0.645 (active)
same,normalized growth,"locus YDL101C, strain DUN1, stronger effect = lower value",0.968 (inactive)
same,normalized growth,"locus YDL185W, strain tfp1, stronger effect = lower value",1.01 (inactive)
same,normalized growth,"locus YDL192W, strain arf1, stronger effect = lower value",0.797 (active)
same,normalized growth,"locus YDR001C, strain nth1, stronger effect = lower value",0.983 (inactive)
same,normalized growth,"locus YDR069C, strain doa4, stronger effect = lower value",1.01 (inactive)
same,normalized growth,"locus YDR101C, strain arx1, stronger effect = lower value",0.866 (active)
same,normalized growth,"locus YDR137W, strain rgp1, stronger effect = lower value",0.985 (inactive)
same,normalized growth,"locus YDR150W, strain NUM1, stronger effect = lower value",1.02 (inactive)
same,normalized growth,"locus YDR159W, strain sac3, stronger effect = lower value",1 (inactive)
same,normalized growth,"locus YDR162C, strain NBP2, stronger effect = lower value",0.951 (inactive)
same,normalized growth,"locus YDR195W, strain ref2",0.998 (inactive)
same,normalized growth,"locus YDR297W, strain sur2, stronger effect = lower value",1.01 (inactive)
same,normalized growth,"locus YDR318W, strain mcm21, stronger effect = lower value",0.939 (inactive)
same,normalized growth,"locus YDR334W, strain swr1, stronger effect = lower value",0.982 (inactive)
same,normalized growth,"locus YDR335W, strain msn5, stronger effect = lower value",0.984 (inactive)
same,normalized growth,"locus YDR388W, stronger effect = lower value",0.98 (inactive)
same,normalized growth,"locus YDR392W, strain spt3, stronger effect = lower value",0.968 (inactive)
same,normalized growth,"locus YDR502C, strain sam2, stronger effect = lower value",0.908 (active)
same,normalized growth,"locus YEL003W, strain gim4, stronger effect = lower value",1.01 (inactive)
same,normalized growth,"locus YEL037C, strain rad23, stronger effect = lower value",0.984 (inactive)
same,normalized growth,"locus YEL061C, strain CIN8 (second series), stronger effect = lower value",0.986 (inactive)
same,normalized growth,"locus YEL061C, strain CIN8, stronger effect = lower value",0.996 (inactive)
same,normalized growth,"locus YER015W, strain faa2, stronger effect = lower value",0.994 (inactive)
same,normalized growth,"locus YER016W, strain bim1, stronger effect = lower value",0.994 (inactive)
same,normalized growth,"locus YER110C, stronger effect = lower value",1 (inactive)
same,normalized growth,"locus YER111C, strain swi4, stronger effect = lower value",0.983 (inactive)
same,normalized growth,"locus YER155C, strain BEM2 (second series), stronger effect = lower value",0.989 (inactive)
same,normalized growth,"locus YER155C, strain BEM2, stronger effect = lower value",0.792 (active)
same,normalized growth,"locus YER167W, strain BCK2, stronger effect = lower value",1.01 (inactive)
same,normalized growth,"locus YFR010W, strain ubp6, stronger effect = lower value",0.982 (inactive)
same,normalized growth,"locus YGL078C, strain dbp3, stronger effect = lower value",0.969 (inactive)
same,normalized growth,"locus YGL086W, strain mad1, stronger effect = lower value",0.838 (active)
same,normalized growth,"locus YGL167C, strain pmr1, stronger effect = lower value",0.979 (inactive)
same,normalized growth,"locus YGL173C, strain kem1, stronger effect = lower value",0.984 (inactive)
same,normalized growth,"locus YGL227W, strain vid30, stronger effect = lower value",0.987 (inactive)
same,normalized growth,"locus YGL240W, strain doc1, stronger effect = lower value",0.997 (inactive)
same,normalized growth,"locus YGL248W, strain PDE1, stronger effect = lower value",0.9 (inactive)
same,normalized growth,"locus YGL253W, strain hxk2, stronger effect = lower value",0.987 (inactive)
same,normalized growth,"locus YGR078C, strain PAC10, stronger effect = lower value",0.828 (active)
same,normalized growth,"locus YGR135W, strain pre9, stronger effect = lower value",0.922 (inactive)
same,normalized growth,"locus YGR252W, strain gcn5, stronger effect = lower value",0.705 (active)
same,normalized growth,"locus YHR013C, strain ard1, stronger effect = lower value",0.975 (inactive)
same,normalized growth,"locus YHR027C, strain rpn1, stronger effect = lower value",0.979 (inactive)
same,normalized growth,"locus YHR030C, strain SLT2, stronger effect = lower value",0.393 (active) and 1.02 (inactive)
same,normalized growth,"locus YHR079C, strain IRE1 (second series), stronger effect = lower value",0.974 (inactive)
same,normalized growth,"locus YHR079C, strain IRE1, stronger effect = lower value",1.02 (inactive)
same,normalized growth,"locus YHR094C, strain hxt1, stronger effect = lower value",0.999 (inactive)
same,normalized growth,"locus YHR129C, strain ARP1, stronger effect = lower value",0.898 (active)
same,normalized growth,"locus YHR142W, strain chs7, stronger effect = lower value",0.955 (inactive)
same,normalized growth,"locus YHR200W, strain rpn10, stronger effect = lower value",0.998 (inactive)
same,normalized growth,"locus YIL066C, strain RNR3, stronger effect = lower value",0.862 (active)
same,normalized growth,"locus YIL073C, strain SPO22, stronger effect = lower value",0.594 (active)
same,normalized growth,"locus YIL125W, strain kgd1, stronger effect = lower value",0.991 (inactive)
same,normalized growth,"locus YIR030C, strain dcg1, stronger effect = lower value",0.988 (inactive)
same,normalized growth,"locus YJL092W, strain hpr5, stronger effect = lower value",0.99 (inactive)
same,normalized growth,"locus YJL095W, strain BCK1 (second series), stronger effect = lower value",0.984 (inactive)
same,normalized growth,"locus YJL095W, strain BCK1, stronger effect = lower value",0.593 (active) and 1.02 (inactive)
same,normalized growth,"locus YJL115W, strain asf1, stronger effect = lower value",0.99 (inactive)
same,normalized growth,"locus YJL129C, strain trk1, stronger effect = lower value",0.99 (inactive)
same,normalized growth,"locus YJL134W, strain LCB3, stronger effect = lower value",1.02 (inactive)
same,normalized growth,"locus YJL154C, strain vps35, stronger effect = lower value",0.997 (inactive)
same,normalized growth,"locus YJL164C, strain tpk1, stronger effect = lower value",0.993 (inactive)
same,normalized growth,"locus YJL166W, strain qcr8, stronger effect = lower value",0.977 (inactive)
same,normalized growth,"locus YJL168C, strain set2, stronger effect = lower value",1 (inactive)
same,normalized growth,"locus YJL187C, strain SWE1 (second series), stronger effect = lower value",0.863 (active)
same,normalized growth,"locus YJL187C, strain SWE1, stronger effect = lower value",0.98 (inactive)
same,normalized growth,"locus YJR043C, strain POL32, stronger effect = lower value",0.907 (inactive)
